We go through 27 molecules from PubChem BioAssay (EPA / NIEHS).

Molecules are shown by their SMILES. Records with an inconclusive call do not appear. Calls of active or inactive are those of the source. Rule for the calls: active = hit-call score of the fitted dose curve at least 0.9, where 1 is the maximum; inconclusive = response in the unintended direction; inactive = score below 0.9.

Sequence of Glyceraldehyde-3-phosphate dehydrogenase (Homo sapiens) (P04406 whole entry, looked up): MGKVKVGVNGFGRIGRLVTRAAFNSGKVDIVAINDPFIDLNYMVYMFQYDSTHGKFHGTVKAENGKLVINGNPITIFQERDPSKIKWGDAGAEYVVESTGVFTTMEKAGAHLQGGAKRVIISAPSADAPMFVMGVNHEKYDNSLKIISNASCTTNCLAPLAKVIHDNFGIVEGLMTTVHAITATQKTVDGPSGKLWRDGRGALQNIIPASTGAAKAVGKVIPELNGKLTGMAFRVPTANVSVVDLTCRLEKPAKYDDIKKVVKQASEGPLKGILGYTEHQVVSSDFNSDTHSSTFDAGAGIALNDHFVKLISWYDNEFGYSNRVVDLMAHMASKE

Read-out in the experiment: Glyceraldehyde-3-phosphate dehydrogenase (Homo sapiens) (UniProt P04406)
The experiment is described as follows: CLD_GAPDH_24hr: CellzDirect (CLD) Gene Expression Assay for Baseline Control (Glyceraldehyde 3-phosphate dehydrogenase) at 24 hours (AID 2283692). The procedure:
CLD_24hr is a cell-based, multiplexed-readout assay that uses hepatocyte, a human liver primary cell, with measurements taken at 24 hours after chemical dosing in a 96-well plate.CLD_GAPDH_24hr is one of 16 assay component(s) measured or calculated from the CLD_24hr assay. It is designed to make measurements of mRNA induction, a form of inducible reporter, as detected with chemiluminescence signals by Quantitative Nuclease Protection Assay (qNPA) technology.Data from the assay component CLD_GAPDH_24hr was analyzed at the endpoint, CLD_GAPDH_24hr, in the positive analysis fitting direction relative to DMSO as the negative control and baseline of activity. Using a type of inducible reporter, gain-of-signal activity can be used to understand changes in the reporter gene as they relate to the gene GAPDH. Furthermore, this assay endpoint can be referred to as a secondary readout, because this assay has produced multiple assay endpoints where this one serves a background control function. To generalize the intended target to other relatable targets, this assay endpoint is annotated to the background measurement intended target family, where subfamily is baseline control.
Human hepatocyte cultures were treated daily for two consecutive days with fresh dosing solutions containing appropriate concentrations of the 320 ToxCast chemicals (chemical identities were blinded to CellzDirect and other ToxCast collaborators), vehicle control (0.2% DMSO), and positive control inducers as summarized in Table 1. Due to the large number of treatment groups and chemicals examined, the ToxCast chemicals were divided into two groups (spanning two independent cultures of hepatocytes from separate donor preparations (Hu778: ToxCast plates 1 and 2; Hu776: ToxCast plates 3 and 4). Each preparation of human hepatocyte cultures was treated with respective vehicle control, medium only control, set of six positive controls/reference chemicals for the five hepatic receptor pathways, and a subset of eight of the ToxCast chemicals (indoxacarb, pyrithiobac-sodium, norflurazon, cyhalofop-butyl, methomyl, thiram, acetochlor, and propiconazole). These replicate data, coupled with internal replicates designed within the blinded ToxCast chemical library, provided additional data to evaluate interindividual differences between hepatocyte preparations and their potential impact on chemical profiles.Cell morphology and integrity were evaluated using phase-contrast microscopy as an indicator of hepatocyte cell health (Tyson & Green, 1987). Cultures for each treatment group (i.e., media, vehicle [0.2% DMSO], positive control inducers [multiple concentrations], and the ToxCast chemicals [multiple concentrations]) were observed and cell morphology was assessed relative to vehicle control cultures at each harvest time point (0, 6, 24, or 48 h). […] Images were evaluated at the conclusion of the study to assess changes in cell integrity and account for the effects of chemical exposure on uncharacteristic changes in concentration-dependent gene expression profiles. The results from these determinations of apparent cytotoxicity were annotated (yes/no) alongside the corresponding qNPA data for reference.At the conclusion of each treatment period, hepatocyte cultures (96-well) were washed with 1 volume of HBSS, lysed by addition of 25 ul ArrayPlate lysis buffer (HTG, Tucson, AZ), and 70 ul/well of Denaturation Oil, denatured by incubation at 95C for 10 min, and frozen at approximately -70C until analysis by nuclease protection assay (qNPA) (Roberts et al., 2007). For qNPA analysis, cell lysates were thawed at 50C for approximately 30 min, qNPA probes were added, and samples were incubated at 95C for 10 min to begin the detection process by denaturing the target RNA, dissociating the duplexes and secondary structure hybridization. At the conclusion of the hybridization period, S1 nuclease reagent was added to each sample to digest all nonprotected nucleotides at 50C for 60-90 min. […]
On to `CCSC(=O)N(CC(C)C)CC(C)C`, for which the outcome was inactive.
The result for `CCNc1nc(N)nc(Cl)n1` reads “inactive”; that for `COC(=O)c1ccccc1S(=O)(=O)NC(=O)Nc1nc(OC(F)F)cc(OC(F)F)n1`, “inactive”.
With `S=C(S)NCCNC(=S)S.[Mn+2].[S-]C([S-])=NCCN=C([S-])[S-].[Zn+2]` the entry was “inactive”; with `COC(=O)c1ccccc1C(=O)O`, “inactive”.
With `CCC(C)OC(=O)N1CCCCC1CCO` (configuration not stated) the entry was “inactive”.
With `CCC(O)=C1C(=O)CC(C(=O)O)CC1=O` (configuration not stated), the molecule was called inactive.
With `CC(C)(C)[C@@H](O)[C@@H](Cc1ccc(Cl)cc1)n1cncn1` the entry was “inactive”; with `CCCCOC(=O)[C@@H](C)Oc1ccc(Oc2ccc(C(F)(F)F)cn2)cc1`, “inactive”; with `CSC(=O)c1cccc2nnsc12`, “inactive”.
On to `CCCN(CCC)C(=O)SCC`, for which the result was inactive.
With `CCOC(=O)COc1cc(-n2ncc(C(F)(F)F)c(C)c2=O)c(F)cc1Cl`, the outcome was inactive.
The result for `COCCO` reads “inactive”; that for `S=C([S-])NCCNC(=S)[S-].[Mn+2]`, “inactive”.
The result for `CCCCCCC(C)OC(=O)COc1nc(F)c(Cl)c(N)c1Cl` (configuration not stated) reads “inactive”; that for `CCOC(=O)[C@H](C)Oc1ccc(Oc2nc3ccc(Cl)cc3o2)cc1`, “inactive”.
In the case of `Oc1ccc(C(c2ccc(O)cc2)C(Cl)(Cl)Cl)cc1`, the outcome was inactive.
The result for `N#CSCSc1nc2ccccc2s1` reads “inactive”; that for `C#CCOC(=O)[C@@H](C)Oc1ccc(Oc2ncc(Cl)cc2F)cc1`, “inactive”.
With `COC(=O)c1cccc(C)c1S(=O)(=O)NC(=O)Nc1nc(OCC(F)(F)F)nc(N(C)C)n1` the entry was “inactive”.
With `CCCOC(=O)c1ccc(C(=O)OCCC)nc1` the entry was “inactive”; with `OB(O)O`, “inactive”; with `CCCOC(=O)NCCCN(C)C`, “inactive”.
Regarding `CCCCC(CC)COC(=O)c1ccccc1C(=O)O` (configuration not stated), the result was inactive.
The result for `CC1(C)C(C=C(Cl)Cl)C1C(=O)OCc1cccc(Oc2ccccc2)c1` (configuration not stated) reads “inactive”.
Take `COC(=O)c1c(Cl)nn(C)c1S(=O)(=O)NC(=O)Nc1nc(OC)cc(OC)n1`: the result was inactive.
With `CCCCCOC(=O)COc1cc(N2C(=O)C3=C(CCCC3)C2=O)c(F)cc1Cl` the entry was “inactive”.
